In PubChem BioAssay (NCI):
Compounds without any hit were thinned out: in the full panel of roughly 79,000, 15% have a hit. The source made the active and inactive calls. No stated cut-off is given here; in the data, active means growth inhibition above about 70%; inactive means the rest.

Assays:
[1] = NCI Yeast Anticancer Drug Screen. Data for the rad52 strain (AID 147);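 further: 0% = growth of vehicle-treated control cultures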; conditions: S. cerevisiae rad52 mutant growth inhibition, hits give high values
How it was run: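 Yeast strain carrying a DNA damage repair alteration was exposed to test compounds. Growth inhibition was measured relative to vehicle-treated controls.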

[2] = NCI Yeast Anticancer Drug Screen. Data for the wt1 strain (AID 149);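 further: 0% = growth of vehicle-treated wt1 cultures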; conditions: S. cerevisiae wt1 strain (SPY 50644) growth inhibition, hits give high values
How it was run: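 The wt1 strain was treated with compounds, and growth was compared with vehicle-treated cultures to give inhibition.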

[3] = NCI Yeast Anticancer Drug Screen. Data for the rad50EPP+ strain (AID 151);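 further: 0% = growth of vehicle-treated control cultures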; conditions: S. cerevisiae rad50 mutant strain, hits give high values
How it was run: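 Yeast strain carrying rad50 alteration (rad50EPP+) exposed to compounds; growth inhibition measured relative to vehicle-treated controls.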

[4] = NCI Yeast Anticancer Drug Screen. Data for the mgt1 strain (AID 153); conditions: S. cerevisiae mgt1 mutant growth inhibition, hits give high values
How it was run: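 Yeast mgt1 strain (DNA repair/cell-cycle alteration panel) exposed to compounds; growth inhibition measured relative to vehicle-treated controls.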

[5] = NCI Yeast Anticancer Drug Screen. Data for the rad50 strain (AID 155);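 further: 0% = growth of vehicle-only cultures of the same strain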; conditions: S. cerevisiae rad50 strain growth inhibition, hits give high values
How it was run: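 Cells are treated with compound, grown, and their growth is then scored against vehicle-only cultures of the same repair-deficient yeast strain.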

[6] = NCI Yeast Anticancer Drug Screen. Data for the mec2-1 strain (AID 157); conditions: S. cerevisiae mec2-1 strain, hits give high values
How it was run: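 mec2-1 yeast strain, carrying an alteration in DNA damage repair or cell cycle control, was exposed to compounds; growth inhibition was measured relative to vehicle-treated controls.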

[7] = NCI Yeast Anticancer Drug Screen. Data for the rad14 strain (AID 159);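 further: 0% = growth of vehicle-treated control cultures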; conditions: S. cerevisiae rad14 strain growth inhibition, hits give high values
How it was run: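 Readout: yeast growth inhibition, referenced to vehicle-only cultures. Strain bears a defined alteration in DNA damage repair.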

[8] = NCI Yeast Anticancer Drug Screen. Data for the sgs1 mgt1 strain (AID 161);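 further: 0% = growth of cultures given vehicle only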; conditions: S. cerevisiae sgs1 mgt1 strain, hits give high values
How it was run: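 This yeast growth screen uses a strain with defined DNA-repair lesions; compound-treated growth is compared with vehicle-treated growth.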

[9] = NCI Yeast Anticancer Drug Screen. Data for the CLN2oe strain (AID 163);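 further: 0% = growth of vehicle-only control cultures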; conditions: S. cerevisiae CLN2oe strain, hits give high values
How it was run: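 Yeast cells carrying a defined cell-cycle control alteration were exposed to test compounds. Growth inhibition was scored against vehicle-treated control cultures.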

[10] = NCI Yeast Anticancer Drug Screen. Data for the cln2 rad14 strain (AID 165);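 further: 0% = growth equal to vehicle treated cultures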; conditions: S. cerevisiae cln2 rad14 strain, hits give high values
How it was run: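 Yeast carrying cln2 and rad14 alterations (cell cycle control and DNA damage repair) were exposed to compounds. Growth inhibition was measured against vehicle-treated controls.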

[11] = NCI Yeast Anticancer Drug Screen. Data for the bub3 strain (AID 167); conditions: S. cerevisiae bub3 mutant strain, hits give high values
How it was run: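 Part of a panel of yeast mutants defective in DNA damage repair or cell cycle regulation. Each strain is grown with compound, and inhibition is calculated relative to solvent-treated cultures.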

[12] = NCI Yeast Anticancer Drug Screen. Data for the wt2 strain (AID 169);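 further: 0% = growth of vehicle-treated yeast cultures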; conditions: S. cerevisiae wt2 strain growth inhibition, hits give high values
How it was run: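 Yeast cells were exposed to test compounds, and growth inhibition was measured relative to vehicle-treated controls.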

[13] = NCI Yeast Anticancer Drug Screen. Data for the mlh1 strain (AID 171);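 further: 0% = growth of vehicle-treated control cultures of the same strain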; conditions: S. cerevisiae mlh1 strain growth inhibition, hits give high values
How it was run: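 Yeast carrying a defined genetic alteration in DNA damage repair or cell cycle control were exposed to test compounds. Growth inhibition was measured relative to vehicle-treated controls.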

[14] = NCI Yeast Anticancer Drug Screen. Data for the sgs1 strain (AID 173);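 further: 0% = growth of vehicle-only control cultures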; conditions: S. cerevisiae sgs1 mutant, hits give high values
How it was run: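 Yeast mutant strains carrying defined defects in DNA damage repair or cell cycle control were exposed to test compounds. Growth inhibition was scored against vehicle-treated controls.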

[15] = NCI Yeast Anticancer Drug Screen. Data for the mlh1 rad18 strain (AID 175); conditions: S. cerevisiae mlh1 rad18 strain growth inhibition, hits give high values
How it was run: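 Growth inhibition of the yeast strain was measured after compound exposure and expressed relative to vehicle-treated controls. The strain carries defined defects in DNA damage repair.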

[16] = NCI Yeast Anticancer Drug Screen. Data for the rad18 strain (AID 177); conditions: S. cerevisiae rad18 mutant growth inhibition, hits give high values
How it was run: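 Yeast carrying a defined DNA damage repair alteration were exposed to compounds. Growth inhibition was expressed relative to vehicle-treated controls.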

[17] = at 5.0 µM (retest, dose inferred, filed as 0.5)
[18] = at 50.0 µM (retest, dose inferred, filed as 5.0)

Measured: growth inhibition

O=C(NCCCl)Sc1ccc(Cl)cc1
active: [1]; at 100.0 µM 99% | [2]; at 100.0 µM 80% | [3]; at 100.0 µM 90% | [4]; at 100.0 µM 71% | [5]; [18] 85% | [5]; at 50.0 µM 95.2% | [5]; at 100.0 µM 98% | [6]; [18] 82% | [6]; at 50.0 µM 99.3% | [6]; at 100.0 µM 85% | [7]; at 100.0 µM 75% | [8]; at 50.0 µM 84.5% | [11]; [18] 84% | [11]; at 50.0 µM 96.2% | [11]; at 100.0 µM 91% | [12]; at 100.0 µM 92% | [13]; at 100.0 µM 93% | [14]; at 100.0 µM 90% | [15]; [18] 84% | [15]; at 50.0 µM 97.8% | [16]; at 100.0 µM 93%
inactive: [1]; at 1.2 µM 3% | [1]; at 3.7 µM 7% | [1]; at 11.0 µM 10% | [1]; at 33.0 µM 55% | [2]; at 1.2 µM -3% | [2]; at 3.7 µM -3% | [2]; at 11.0 µM 0% | [2]; at 33.0 µM 21% | [3]; at 1.2 µM 3% | [3]; at 3.7 µM 7% | [3]; at 11.0 µM 22% | [3]; at 33.0 µM 56% | [4]; at 1.2 µM 1% | [4]; at 3.7 µM -2% | [4]; at 11.0 µM -2% | [4]; at 33.0 µM 30% | [5]; at 1.2 µM 4% | [5]; at 3.7 µM -7% | [5]; [17] -166% | [5]; at 11.0 µM 7% | [5]; at 33.0 µM 55% | [6]; at 1.2 µM 1% | [6]; at 3.7 µM 1% | [6]; [17] -52% | [6]; at 11.0 µM -10% | [6]; at 33.0 µM 13% | [7]; at 1.2 µM -1% | [7]; at 3.7 µM -7% | [7]; at 11.0 µM 2% | [7]; at 33.0 µM 33% | [8]; [17] -65% | [8]; [18] 53% | [9]; at 1.2 µM -1% | [9]; at 3.7 µM -2% | [9]; at 11.0 µM -2% | [9]; at 33.0 µM 9% | [9]; at 100.0 µM 60% | [10]; [17] -67% | [10]; [18] 8% | [10]; at 50.0 µM 42.8% | [11]; at 1.2 µM 2% | [11]; at 3.7 µM 0% | [11]; [17] -71% | [11]; at 11.0 µM 1% | [11]; at 33.0 µM 29% | [12]; at 1.2 µM 1% | [12]; at 3.7 µM 0% | [12]; at 11.0 µM 0% | [12]; at 33.0 µM 30% | [13]; at 1.2 µM -5% | [13]; at 3.7 µM 1% | [13]; at 11.0 µM 2% | [13]; at 33.0 µM 19% | [14]; at 1.2 µM 0% | [14]; at 3.7 µM 13% | [14]; at 11.0 µM 22% | [14]; at 33.0 µM 60% | [15]; [17] -141% | [16]; at 1.2 µM 0% | [16]; at 3.7 µM 3% | [16]; at 11.0 µM 5% | [16]; at 33.0 µM 44%

COc1cccc(/C=N/C(/N=C/c2cccc(OC)c2O)c2cccc(OC)c2O)c1O
active: [1]; at 100.0 µM 97% | [2]; at 100.0 µM 91% | [3]; at 33.0 µM 93% | [3]; at 100.0 µM 98% | [4]; at 100.0 µM 98% | [5]; at 33.0 µM 87% | [5]; [18] 79% | [5]; at 50.0 µM 89.5% | [5]; at 100.0 µM 97% | [6]; at 50.0 µM 87% | [6]; at 100.0 µM 96% | [7]; at 33.0 µM 73% | [7]; at 100.0 µM 99% | [8]; [18] 71% | [8]; at 50.0 µM 86.7% | [11]; at 100.0 µM 98% | [12]; at 100.0 µM 93% | [13]; at 100.0 µM 97% | [14]; at 100.0 µM 98% | [16]; at 100.0 µM 98%
inactive: [1]; at 1.2 µM 1% | [1]; at 3.7 µM 5% | [1]; at 11.0 µM 23% | [1]; at 33.0 µM 67% | [2]; at 1.2 µM -1% | [2]; at 3.7 µM 1% | [2]; at 11.0 µM 7% | [2]; at 33.0 µM 26% | [3]; at 1.2 µM 2% | [3]; at 3.7 µM 15% | [3]; at 11.0 µM 61% | [4]; at 1.2 µM -1% | [4]; at 3.7 µM -2% | [4]; at 11.0 µM 5% | [4]; at 33.0 µM 36% | [5]; at 1.2 µM 4% | [5]; at 3.7 µM -28% | [5]; [17] 19% | [5]; at 11.0 µM 52% | [6]; at 1.2 µM -1% | [6]; at 3.7 µM 2% | [6]; [17] -4% | [6]; at 11.0 µM 8% | [6]; at 33.0 µM 25% | [6]; [18] 27% | [7]; at 1.2 µM 1% | [7]; at 3.7 µM 6% | [7]; at 11.0 µM 19% | [8]; [17] 4% | [9]; at 1.2 µM -2% | [9]; at 3.7 µM 3% | [9]; at 11.0 µM 8% | [9]; at 33.0 µM 20% | [9]; at 100.0 µM 54% | [10]; [17] -1% | [10]; [18] 34% | [10]; at 50.0 µM 45% | [11]; at 1.2 µM -2% | [11]; at 3.7 µM -1% | [11]; [17] -5% | [11]; at 11.0 µM 1% | [11]; at 33.0 µM 39% | [11]; [18] 43% | [11]; at 50.0 µM 67% | [12]; at 1.2 µM 0% | [12]; at 3.7 µM 7% | [12]; at 11.0 µM 4% | [12]; at 33.0 µM 24% | [13]; at 1.2 µM 0% | [13]; at 3.7 µM 2% | [13]; at 11.0 µM 7% | [13]; at 33.0 µM 33% | [14]; at 1.2 µM -1% | [14]; at 3.7 µM 3% | [14]; at 11.0 µM 19% | [14]; at 33.0 µM 67% | [16]; at 1.2 µM -1% | [16]; at 3.7 µM 9% | [16]; at 11.0 µM 21% | [16]; at 33.0 µM 68%
